# For some of these results: Measured potencies and affinities stand elsewhere.
# Assays:
# Design in all cases: scale not given: direction of the effect not stated beside the values
# [1] = target: Protein translocase subunit SecA (Escherichia coli (strain K12)) (UniProt P10408); test: Assay to Identify E. coli SecA ATPase Inhibitors; type: functional; conditions: 30 µM
# [2] = target: T1, Ubiquitin-activating enzyme e1, putative (Leishmania donovani (strain BPK282A1)) (UniProt E9BSI1); test: Leishmania donovani Ubiquitin Activating Enzyme (LdE1); type: functional; conditions: 30 µM
# T1 sequence (whole entry): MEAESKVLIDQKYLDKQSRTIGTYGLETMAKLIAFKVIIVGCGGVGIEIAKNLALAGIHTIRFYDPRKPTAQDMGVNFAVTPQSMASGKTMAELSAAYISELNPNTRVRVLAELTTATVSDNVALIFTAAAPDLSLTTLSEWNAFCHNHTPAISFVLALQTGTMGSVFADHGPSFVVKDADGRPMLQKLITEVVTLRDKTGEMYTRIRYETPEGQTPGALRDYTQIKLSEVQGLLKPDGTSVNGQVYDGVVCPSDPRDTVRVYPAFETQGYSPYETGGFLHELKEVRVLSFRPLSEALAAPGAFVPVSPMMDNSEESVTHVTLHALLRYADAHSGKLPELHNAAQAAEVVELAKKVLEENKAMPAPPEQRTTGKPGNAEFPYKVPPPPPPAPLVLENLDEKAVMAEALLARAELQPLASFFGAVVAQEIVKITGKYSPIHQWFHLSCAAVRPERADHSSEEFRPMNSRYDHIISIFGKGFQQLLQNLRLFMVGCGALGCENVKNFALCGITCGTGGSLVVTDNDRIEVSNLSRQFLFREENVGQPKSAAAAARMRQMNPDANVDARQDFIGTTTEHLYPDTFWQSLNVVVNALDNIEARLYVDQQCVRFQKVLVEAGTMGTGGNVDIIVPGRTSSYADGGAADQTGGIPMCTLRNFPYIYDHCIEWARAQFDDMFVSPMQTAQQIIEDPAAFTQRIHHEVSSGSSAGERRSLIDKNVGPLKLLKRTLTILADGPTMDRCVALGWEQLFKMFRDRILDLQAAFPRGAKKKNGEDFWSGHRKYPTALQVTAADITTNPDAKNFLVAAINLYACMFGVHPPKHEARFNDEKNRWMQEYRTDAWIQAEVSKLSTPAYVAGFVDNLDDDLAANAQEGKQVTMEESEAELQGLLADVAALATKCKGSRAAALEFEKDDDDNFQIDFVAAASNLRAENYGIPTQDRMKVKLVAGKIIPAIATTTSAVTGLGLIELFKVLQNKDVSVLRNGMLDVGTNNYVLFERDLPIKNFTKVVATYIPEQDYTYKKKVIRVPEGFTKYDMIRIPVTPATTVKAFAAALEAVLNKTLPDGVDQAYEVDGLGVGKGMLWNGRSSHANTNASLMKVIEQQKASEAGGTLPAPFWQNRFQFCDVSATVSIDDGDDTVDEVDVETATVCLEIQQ
# [3] = target: AMP-activated protein kinase, AMPK (Homo sapiens) (UniProt P54646+O43741+P54619+Q9UGJ0+Q9Y478+Q13131+Q9UGI9); test: AMP-dependent Kinase enzyme assay. An in vitro enzyme assay that detects ADP turnover that is directly proportional to AMPK activity. This uses naive AMPK that is activated during the assay with MK-8722; type: functional; conditions: 30 µM
# [4] = target: Sialic acid-binding Ig-like lectin 9 (Homo sapiens) (UniProt Q9Y336); test: Hs-Siglec9 ALPHAscreen SOP 20170721; conditions: 10 µM
# Trypanosoma cruzi = test: Trypanosoma cruzi phosphomannomutase and mannose-1-phosphate guanylyltransferase assay; type: functional; conditions: 10 µM
# [5] = target: T2, Arginase-2, mitochondrial (Homo sapiens) (UniProt P78540); test: in vitro enzyme assay to detect the production of urea directly proportional to the activity of Arginase II; type: functional; conditions: 33.3 µM; note: in the data most compounds retested in dose-response had high values
# T2 sequence (whole entry): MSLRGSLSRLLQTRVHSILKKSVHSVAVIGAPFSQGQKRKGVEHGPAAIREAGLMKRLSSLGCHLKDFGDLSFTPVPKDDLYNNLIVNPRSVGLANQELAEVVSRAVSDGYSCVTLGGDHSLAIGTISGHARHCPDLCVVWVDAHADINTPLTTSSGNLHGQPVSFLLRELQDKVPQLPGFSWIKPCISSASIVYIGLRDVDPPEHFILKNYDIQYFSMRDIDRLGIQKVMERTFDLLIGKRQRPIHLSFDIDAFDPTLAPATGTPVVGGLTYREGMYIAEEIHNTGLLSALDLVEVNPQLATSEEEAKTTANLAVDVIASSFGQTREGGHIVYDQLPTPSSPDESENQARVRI
# [6] = target: T3, Proteasome subunit beta (Trypanosoma cruzi) (UniProt O96673); test: Trypanosoma cruzi proteasome chymotrypsin-like activity (TcProtChymo) assay.; note: in the data most compounds retested in dose-response had high values; type: functional; conditions: 9.37 µM
# T3 sequence (whole entry): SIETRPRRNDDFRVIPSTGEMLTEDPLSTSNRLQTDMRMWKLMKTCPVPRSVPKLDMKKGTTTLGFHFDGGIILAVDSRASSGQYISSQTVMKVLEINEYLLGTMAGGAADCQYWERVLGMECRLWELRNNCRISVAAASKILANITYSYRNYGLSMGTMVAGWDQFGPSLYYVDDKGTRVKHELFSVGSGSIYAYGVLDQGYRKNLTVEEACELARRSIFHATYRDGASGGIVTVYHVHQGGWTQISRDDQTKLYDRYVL
# Homo sapiens = species on record: Homo sapiens; test: To identify inhibition of the IFN signalling (Jak-Stat) pathway via expression of an eGFP reporter gene under the control of an IFN-stimulated response element (ISRE) containing MxA promoter.; type: functional; conditions: 30 µM
# [7] = target: T4, Tyrosyl-tRNA synthetase, putative (Trypanosoma cruzi (strain CL Brener)) (UniProt Q4DSP6); test: Trypanosoma cruzi tyrosyl tRNA synthetase (TcYRS) _High Tyrosine SOP; type: functional; conditions: 30 µM; note: in the data most compounds retested in dose-response had high values
# T4 sequence (whole entry): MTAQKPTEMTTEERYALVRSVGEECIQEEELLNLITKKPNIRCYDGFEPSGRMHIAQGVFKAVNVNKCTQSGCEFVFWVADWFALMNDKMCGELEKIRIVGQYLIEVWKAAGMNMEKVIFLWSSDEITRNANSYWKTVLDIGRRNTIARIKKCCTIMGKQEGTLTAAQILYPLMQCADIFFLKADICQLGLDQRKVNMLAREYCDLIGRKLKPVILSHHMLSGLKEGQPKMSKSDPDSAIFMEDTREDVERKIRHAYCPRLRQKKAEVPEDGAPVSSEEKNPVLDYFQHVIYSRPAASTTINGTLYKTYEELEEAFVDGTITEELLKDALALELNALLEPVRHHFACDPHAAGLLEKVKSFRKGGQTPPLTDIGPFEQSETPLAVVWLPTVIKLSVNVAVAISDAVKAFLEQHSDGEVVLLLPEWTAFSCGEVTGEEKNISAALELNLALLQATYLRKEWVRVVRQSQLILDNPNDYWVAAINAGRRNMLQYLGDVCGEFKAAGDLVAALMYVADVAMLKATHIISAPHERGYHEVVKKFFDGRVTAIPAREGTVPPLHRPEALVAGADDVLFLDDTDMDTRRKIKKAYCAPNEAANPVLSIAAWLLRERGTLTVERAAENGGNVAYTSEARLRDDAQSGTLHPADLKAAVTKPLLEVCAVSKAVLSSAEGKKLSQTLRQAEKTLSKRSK
# [8] = target: T4, Tyrosyl-tRNA synthetase, putative (Trypanosoma cruzi (strain CL Brener)); test: Trypanosoma cruzi tyrosyl tRNA synthetase (TcYRS) SOP; type: functional; conditions: 30 µM
# [9] = target: Chromo domain-containing protein 1 (Saccharomyces cerevisiae (strain ATCC 204508 / S288c) (Baker's yeast)) (UniProt P32657); test: ScCHD-1 Enzyme Inhibition Assay; type: functional; conditions: 30 µM; note: in the data most compounds retested in dose-response had high values
# Sequence of Chromo domain-containing protein 1 (Saccharomyces cerevisiae (strain ATCC 204508 / S288c) (Baker's yeast)) (P32657 whole entry, the tested form may be a part): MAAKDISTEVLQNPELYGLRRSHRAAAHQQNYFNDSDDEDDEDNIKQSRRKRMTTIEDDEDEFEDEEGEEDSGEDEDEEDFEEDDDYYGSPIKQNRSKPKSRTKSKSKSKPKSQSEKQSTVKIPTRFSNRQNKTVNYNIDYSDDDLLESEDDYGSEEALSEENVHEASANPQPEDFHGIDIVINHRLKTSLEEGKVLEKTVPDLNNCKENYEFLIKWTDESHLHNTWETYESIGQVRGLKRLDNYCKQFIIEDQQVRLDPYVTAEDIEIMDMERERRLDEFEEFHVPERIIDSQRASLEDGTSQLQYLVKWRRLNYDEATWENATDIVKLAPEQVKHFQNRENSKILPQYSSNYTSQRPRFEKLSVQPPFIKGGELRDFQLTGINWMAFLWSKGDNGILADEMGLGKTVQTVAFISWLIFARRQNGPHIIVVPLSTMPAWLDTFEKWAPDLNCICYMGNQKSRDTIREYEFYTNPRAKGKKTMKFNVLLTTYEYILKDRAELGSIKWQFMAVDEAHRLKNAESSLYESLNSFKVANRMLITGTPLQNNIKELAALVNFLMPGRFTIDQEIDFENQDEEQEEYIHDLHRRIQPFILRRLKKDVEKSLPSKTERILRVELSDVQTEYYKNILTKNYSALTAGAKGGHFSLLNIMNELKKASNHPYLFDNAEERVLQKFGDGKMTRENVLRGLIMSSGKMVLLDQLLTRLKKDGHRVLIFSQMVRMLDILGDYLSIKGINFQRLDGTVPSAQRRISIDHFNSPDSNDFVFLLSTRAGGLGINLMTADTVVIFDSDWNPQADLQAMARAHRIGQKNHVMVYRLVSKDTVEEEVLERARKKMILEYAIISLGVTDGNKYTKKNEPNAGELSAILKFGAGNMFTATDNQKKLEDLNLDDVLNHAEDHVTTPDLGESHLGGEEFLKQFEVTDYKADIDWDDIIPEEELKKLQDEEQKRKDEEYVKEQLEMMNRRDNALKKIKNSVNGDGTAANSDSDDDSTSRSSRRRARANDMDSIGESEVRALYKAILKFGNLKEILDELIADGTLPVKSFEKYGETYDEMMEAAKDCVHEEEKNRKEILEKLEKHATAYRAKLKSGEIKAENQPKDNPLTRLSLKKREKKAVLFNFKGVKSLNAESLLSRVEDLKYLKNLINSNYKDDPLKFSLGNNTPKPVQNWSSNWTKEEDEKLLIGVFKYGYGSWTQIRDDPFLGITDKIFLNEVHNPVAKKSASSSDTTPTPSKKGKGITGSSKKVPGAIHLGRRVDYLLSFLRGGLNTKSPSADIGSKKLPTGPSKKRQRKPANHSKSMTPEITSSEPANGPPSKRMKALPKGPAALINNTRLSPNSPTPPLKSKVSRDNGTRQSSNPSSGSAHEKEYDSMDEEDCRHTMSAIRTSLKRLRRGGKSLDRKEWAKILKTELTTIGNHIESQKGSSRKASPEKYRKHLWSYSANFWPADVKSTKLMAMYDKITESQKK
# Sequence of Protein translocase subunit SecA (Escherichia coli (strain K12)) (P10408 whole entry): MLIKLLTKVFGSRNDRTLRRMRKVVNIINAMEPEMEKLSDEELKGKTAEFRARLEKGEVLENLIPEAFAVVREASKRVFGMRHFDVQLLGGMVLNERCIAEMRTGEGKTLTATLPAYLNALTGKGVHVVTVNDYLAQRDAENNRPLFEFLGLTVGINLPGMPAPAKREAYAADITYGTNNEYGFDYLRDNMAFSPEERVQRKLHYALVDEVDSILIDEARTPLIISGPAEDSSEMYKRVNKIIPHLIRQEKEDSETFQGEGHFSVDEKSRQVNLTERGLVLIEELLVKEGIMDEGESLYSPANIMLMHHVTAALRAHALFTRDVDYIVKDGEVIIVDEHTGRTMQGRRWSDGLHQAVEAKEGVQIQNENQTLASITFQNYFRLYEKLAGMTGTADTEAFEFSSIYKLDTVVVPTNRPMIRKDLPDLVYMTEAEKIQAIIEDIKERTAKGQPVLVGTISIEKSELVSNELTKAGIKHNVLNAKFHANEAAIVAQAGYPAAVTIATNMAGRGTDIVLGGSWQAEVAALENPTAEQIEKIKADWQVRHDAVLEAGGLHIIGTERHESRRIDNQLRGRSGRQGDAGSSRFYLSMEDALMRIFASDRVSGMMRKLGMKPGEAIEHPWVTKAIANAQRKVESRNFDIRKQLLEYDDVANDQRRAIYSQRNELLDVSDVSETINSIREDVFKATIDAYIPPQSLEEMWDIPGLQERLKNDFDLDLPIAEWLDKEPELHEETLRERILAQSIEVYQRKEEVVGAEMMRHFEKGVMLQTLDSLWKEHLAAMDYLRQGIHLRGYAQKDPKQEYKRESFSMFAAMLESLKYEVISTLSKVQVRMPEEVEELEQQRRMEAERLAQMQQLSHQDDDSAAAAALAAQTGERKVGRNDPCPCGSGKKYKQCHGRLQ
# Sequence of Sialic acid-binding Ig-like lectin 9 (Homo sapiens) (Q9Y336 whole entry): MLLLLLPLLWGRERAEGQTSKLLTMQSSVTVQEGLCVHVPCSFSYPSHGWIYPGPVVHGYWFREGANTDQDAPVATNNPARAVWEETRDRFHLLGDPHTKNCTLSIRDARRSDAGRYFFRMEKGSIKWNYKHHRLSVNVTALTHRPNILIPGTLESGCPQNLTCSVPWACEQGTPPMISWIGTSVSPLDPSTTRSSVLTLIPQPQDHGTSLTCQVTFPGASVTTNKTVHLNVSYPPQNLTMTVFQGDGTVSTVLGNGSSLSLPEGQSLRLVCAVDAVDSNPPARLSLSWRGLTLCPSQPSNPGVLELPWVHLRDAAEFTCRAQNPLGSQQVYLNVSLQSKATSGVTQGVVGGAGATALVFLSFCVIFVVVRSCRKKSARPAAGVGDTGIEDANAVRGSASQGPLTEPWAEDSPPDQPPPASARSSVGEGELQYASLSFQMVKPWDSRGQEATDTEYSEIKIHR
compound,measurement,setting,value
O=C(CCCc1cn[nH]c1)N1C[C@@H](CN2CCOCC2)[C@@H](CO)C1,Percent Effect,[1],-5.38%
same,Percent Effect,[2],-5.48%
same,Percent Effect,[3],0.507%
same,Percent Effect,[4],-3.16%
same,Percent Effect,Trypanosoma cruzi,-2.74%
same,Percent Effect,[5],-2.27%
same,Percent Effect,[6],4.08%
same,Percent Effect,Homo sapiens,5.26%
same,Percent Effect,[7],0%
same,Percent Effect,[8],-5%
same,Percent Effect,[9],-2.89%
O=C1NCCN1C1CCN(Cc2ccccn2)CC1,Percent Effect,[1],-1.85%
same,Percent Effect,[2],0%
same,Percent Effect,[3],-5.58%
same,Percent Effect,[4],1.53%
same,Percent Effect,Trypanosoma cruzi,-2.12%
same,Percent Effect,[5],1.91%
same,Percent Effect,[6],8.62%
same,Percent Effect,Homo sapiens,0.116%
same,Percent Effect,[7],3.7%
same,Percent Effect,[8],2.44%
same,Percent Effect,[9],-3.18%
NC(=O)N1CCC2(CCN(Cc3cccc(F)c3)CC2)CC1,Percent Effect,[1],-2.86%
same,Percent Effect,[2],5.2%
same,Percent Effect,[3],-0.226%
same,Percent Effect,[4],14.9%
same,Percent Effect,Trypanosoma cruzi,1.67%
same,Percent Effect,[5],-9.65%
same,Percent Effect,[6],14.3%
same,Percent Effect,Homo sapiens,5.51%
same,Percent Effect,[7],5.38%
same,Percent Effect,[8],11.1%
same,Percent Effect,[9],-1.58%
Cc1ccc(C(=O)NCCCNS(C)(=O)=O)c(=O)[nH]1,Percent Effect,[1],-3.74%
same,Percent Effect,[2],16.2%
same,Percent Effect,[3],-2.72%
same,Percent Effect,[4],4.72%
same,Percent Effect,Trypanosoma cruzi,2.54%
same,Percent Effect,[5],5%
same,Percent Effect,[6],22.4%
same,Percent Effect,Homo sapiens,-1.74%
same,Percent Effect,[7],10.9%
same,Percent Effect,[8],18.3%
same,Percent Effect,[9],-7.91%
CCc1ccc(S(=O)(=O)Nc2cc(OC)c(OC)cc2C(=O)O)s1,Percent Effect,[1],-4.39%
same,Percent Effect,[2],13.2%
same,Percent Effect,[3],5.52%
same,Percent Effect,[4],-13.6%
same,Percent Effect,Trypanosoma cruzi,-8.12%
same,Percent Effect,[5],2.16%
same,Percent Effect,[6],8.54%
same,Percent Effect,Homo sapiens,8.65%
same,Percent Effect,[7],-7.39%
same,Percent Effect,[8],-1.24%
same,Percent Effect,[9],-5.49%
CN(C)CC1CN(c2cnc3ccccc3n2)CCO1 (stereo unspecified),Percent Effect,[1],-0.138%
same,Percent Effect,[2],22.8%
same,Percent Effect,[3],-4.08%
same,Percent Effect,[4],-7.06%
same,Percent Effect,Trypanosoma cruzi,3.49%
same,Percent Effect,[5],6.84%
same,Percent Effect,[6],12.7%
same,Percent Effect,Homo sapiens,19.6%
same,Percent Effect,[7],7.39%
same,Percent Effect,[8],26.6%
same,Percent Effect,[9],-5.98%
CC(C)n1c(C2CCCN(Cc3ccnn3C)C2)nc2ccccc21 (stereo unspecified),Percent Effect,[1],-5.27%
same,Percent Effect,[2],5.33%
same,Percent Effect,[3],6.84%
same,Percent Effect,[4],4.6%
same,Percent Effect,Trypanosoma cruzi,6.5%
same,Percent Effect,[5],-1.63%
same,Percent Effect,[6],6.78%
same,Percent Effect,Homo sapiens,18.1%
same,Percent Effect,[7],2.13%
same,Percent Effect,[8],14.1%
same,Percent Effect,[9],-3.27%
COC(=O)c1ccc2ccn(CC3CCCO3)c(=O)c2c1 (stereo unspecified),Percent Effect,[1],-0.0971%
same,Percent Effect,[2],5.48%
same,Percent Effect,[3],-14.6%
same,Percent Effect,[4],5.25%
same,Percent Effect,Trypanosoma cruzi,0.979%
same,Percent Effect,[5],12.3%
same,Percent Effect,[6],16.3%
same,Percent Effect,Homo sapiens,6.29%
same,Percent Effect,[7],4.3%
same,Percent Effect,[8],10%
same,Percent Effect,[9],78.9%
Cn1c(CN2CCOCC2)nnc1C1CCN(C(=O)C2CCCC2)CC1,Percent Effect,[1],0.739%
same,Percent Effect,[2],13.5%
same,Percent Effect,[3],1.53%
same,Percent Effect,[4],14.3%
same,Percent Effect,Trypanosoma cruzi,3.09%
same,Percent Effect,[5],0.476%
same,Percent Effect,[6],20.9%
same,Percent Effect,Homo sapiens,2.19%
same,Percent Effect,[7],5.82%
same,Percent Effect,[8],19.5%
same,Percent Effect,[9],-4.58%
COc1ccc(OC)c(CN2CCCCCC2c2cccs2)c1 (stereo unspecified),Percent Effect,[1],-4.16%
same,Percent Effect,[2],-7.79%
same,Percent Effect,[3],-2.05%
same,Percent Effect,[4],-14.1%
same,Percent Effect,Trypanosoma cruzi,7.59%
same,Percent Effect,[5],3.23%
same,Percent Effect,[6],9.05%
same,Percent Effect,Homo sapiens,8.15%
same,Percent Effect,[7],-5.29%
same,Percent Effect,[8],-32%
same,Percent Effect,[9],-9.84%
CC1=Nc2c(c(=O)[nH]n2C2CCOCC2)C(c2cccc(Br)c2)S1 (stereo unspecified),Percent Effect,[1],-5.02%
same,Percent Effect,[2],12%
same,Percent Effect,[3],-9.43%
same,Percent Effect,[4],-0.93%
same,Percent Effect,Trypanosoma cruzi,1.97%
same,Percent Effect,[5],82.6%
same,Percent Effect,[6],14.1%
same,Percent Effect,Homo sapiens,30.4%
same,Percent Effect,[7],9.52%
same,Percent Effect,[8],20.5%
same,Percent Effect,[9],-11.4%

# — ChEMBL document CHEMBL3988442, “University of Dundee, Small-Polar-MMV Screening Library” (2021)
